Only some compounds are listed: those with a hit (about 6.6% of all), similar ones and a draw of the others.
KB-3-1 cytotox = kills parental KB-3-1 adenocarcinoma cells; AID 1347075; KB-3-1 viability, CellTiter-Glo ATP luminescence, 72 h; hit rate 1.4% among 400,000; Potency, µM (doses to about 46.1 µM), most hits filed as cytotoxic; also: % is scaled to controls: 0 for no effect and ±100 for the full control effect; nearly all actives have a fitted effect of over 60% in size
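Cytotoxicity measured as CellTiter-Glo luminescence after 72 h at 37 C. Compound titrations were pinned onto drug-naive KB-3-1 parental adenocarcinoma cells grown in DMEM with 10% FBS, and normalized data fitted to concentration-response curves.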
PTAP TSG101 blk = blocks PTAP/TSG101 interaction to inhibit HIV-1 budding | Q99816 | Fluorescence polarization, FITC-PTAP peptide / Tsg101 binding | Potency, µM (highest dose often 115 µM), without a hit: at the top dose activity change, negative = inhibition, hits mostly inhibitors | 340,000 tested, under 10 active | AID 493005; active = well fitted inhibition curve with a large enough effect in the main read-out, with a control signal flat, not every such curve was filed as active; inconclusive = small, poorly fitted or top-dose-only effect, or effect the other way, or a change in a side signal; inactive = no such curve, though single readings can be large or run the other way; also: % of control where 0% means no effect
Target sequence (Q99816 whole entry, looked up): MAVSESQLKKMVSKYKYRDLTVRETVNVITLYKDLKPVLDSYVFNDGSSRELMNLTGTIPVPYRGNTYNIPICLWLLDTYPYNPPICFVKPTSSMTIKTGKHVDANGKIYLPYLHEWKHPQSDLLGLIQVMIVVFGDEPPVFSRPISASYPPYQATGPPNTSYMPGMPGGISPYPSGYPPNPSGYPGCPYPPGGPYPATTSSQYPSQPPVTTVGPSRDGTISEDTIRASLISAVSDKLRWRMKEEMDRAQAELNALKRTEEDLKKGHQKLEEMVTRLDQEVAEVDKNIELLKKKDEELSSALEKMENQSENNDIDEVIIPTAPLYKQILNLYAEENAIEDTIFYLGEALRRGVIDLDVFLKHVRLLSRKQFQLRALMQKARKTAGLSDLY
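Steps: Tsg101 binding domain dispensed (10 uM final), compounds pinned in DMSO, FITC-labeled PTAP-motif peptide added (50 nM final); after 20 min binding at room temperature, polarization measured.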
KB-V1 cytotox = kills drug-selected multidrug resistant KB-V1 cells; hit rate 3.4% among 400,000; Potency, µM (titrated, usually from 46.1 µM), usual class: cytotoxic; KB-V1 MDR cells viability, CellTiter-Glo, 72 h; also: % is scaled to controls: 0 for no effect and ±100 for the full control effect; nearly all actives have a fitted effect of over 60% in size
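Cytotoxicity toward P-gp-expressing KB-V1 cells was determined as loss of CellTiter-Glo luminescence after 72 h at 37 degrees C. Compounds were tested in quantitative HTS format across a concentration range, with curves fitted to normalized data.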
MCF10A rerep = inducers of DNA re-replication in MCF 10A breast cells; MCF 10A DNA re-replication, Hoechst nuclear intensity, 48 h; Potency, µM (titrated, usually from 46.1 µM), for the others: at the top dose activity, positive = re-replication, most hits filed as activators; hit rate 2.9% among 350,000; also: % of control where 0% means no effect; nearly all actives have a fitted effect of over 50% in size
SW480 rerep = DNA re-replication induction in SW480 cells; SW480 DNA re-replication, Hoechst DNA content imaging, 48 h; AID 624297; Potency, µM (titrated, usually from 46.1 µM), for inactives: at the highest dose re-replication activation, hits mostly activators; hit rate 1.8% among 340,000; also: % of control where 0% means no effect; nearly all actives have a fitted effect of over 55% in size
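Per well, 250 cells were exposed to pinned compound for 48 hr. Nuclear DNA was visualised with Hoechst (40 min, 37 C) and total object intensity recorded by fluorescence scanning.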
RGS4 inhibitor = human RGS4 inhibition. P49798. Transcreener GDP fluorescence polarization, RGS4-accelerated GTP hydrolysis. Potency, µM (titrated, usually from 114 µM), for inactives: at the top dose activity change, negative = inhibition, most hits filed as inhibitors. hit rate 0.039% among 390,000; also: % is scaled to controls: 0 for no effect and ±100 for the full control effect; nearly all actives have a fitted effect of over 75% in size
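MLSMR compounds (23 nl, pin-transferred) preincubated 10 min at room temperature with a 500nM (2x) first reagent, then RGS4 at 900nM (2x) plus Transcreener GDP mix added; fluorescence polarization (620/688 nm) read before and after 90 min at 30 °C.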
* = called active by the depositor; i = inactive; u = inconclusive; x = not tested or not shown; [ ] = another dose, or the depositor's remark. Unless noted, calls follow the shape of the dose curve; as a rule, active = well fitted curve in the direction sought with a large enough effect; inconclusive = small, poorly fitted or top-dose-only effect, or another doubt; inactive = no such curve, though single readings can be large; an effect the other way counts as inactive or inconclusive. Potency is read from the fitted curve at half-maximal effect.

SMILES	KB-3-1 cytotox	PTAP TSG101 blk	KB-V1 cytotox	MCF10A rerep	SW480 rerep	RGS4 inhibitor
Cn1c(O)c(/C=N/NC(=O)c2ccncc2)c(=O)n(C)c1=S	i	19%	i	9.2µM*	8.2µM*	15%
COC1C(O)C(C)OC(OC2C(Oc3cccc4c(O)c5c(=O)oc6ccc(C)c7c(=O)oc(c34)c5c67)OC(C)C(O)C2O)C1O (configuration not stated)	15µM*	0%	i	8.2µM*	21µM*	-16%
O=[N+]([O-])c1ccc(N(CCO)CCO)c2c1no[n+]2[O-]	4.6µM*	x	21µM*	x	x	x
CCCC(=O)OC(C(Cl)(Cl)Cl)P(=O)(OC)OC (configuration not stated)	x	x	x	27%	0%	x
C[C@]12CC[C@@H]3c4cc(O)c(O)cc4CC[C@H]3[C@@H]1CC[C@@H]2O	6.5µM*	-2%	13µM*	26µM*	u	-18%
O=C1CC(c2ccc(F)cc2)c2c(c3ccccc3oc2=O)O1 (configuration not stated)	i	x	i	x	x	4%
C[C@]12CCC3C(CC[C@H]4C[C@H](O)CC[C@]34C)[C@@H]1CC[C@@H]2C(=O)CO (some centres not stated)	x	x	x	x	x	310%[56.9 µM]
Nc1nc(O)c(-c2ccccc2)o1	x	x	x	1%	-5%	x
CCOC(=O)c1c(-n2c(C)cc(/C=C3\C(=O)NC(=O)N(C)C3=O)c2C)sc2c1CCCC2	i	0%	23µM*	u	u	u
C#CC1(O)CCC2C3CCC4=CC(=O)CCC4(C)C3CCC21C (configuration not stated)	x	x	x	5%	-2%	x
COc1ccc(/C=C/C2=CCN(C)CC2)cc1	i	1%	i	u	-6%	12%
CCCCN1C(=O)NC(=O)C2(Cc3c(nc4c(C)cccn4c3=O)N3CCc4ccccc4C32)C1=O (configuration not stated)	i	-11%	15µM*	u	u	2%
COc1ccc(/C=N\N=C(N)N)cc1	u	-1%	u	u	u	-7%
CCCCCCCCCC(=O)O[C@H]1CC[C@H]2[C@@H]3CCC4=CC(=O)CC[C@@H]4[C@H]3CC[C@]12C	x	x	x	-9%	-4%	x
CCCCn1c(=O)c(C(=O)Nc2ccccc2)c(O)c2ccccc21	i	0%	13µM*	-2%	1%	-8%
C=CCN1C(=O)NC(=O)/C(=C/C=C/c2ccccc2)C1=O	i	0%	i	u	u	u
CN1CCN(CCOC2c3ccccc3CSc3ccc(Cl)cc32)CC1 (configuration not stated)	u	-1%	u	23µM*	u	-28%
NC(CCCCCP(=O)(O)O)C(=O)O (configuration not stated)	x	x	x	x	x	-6%[56.9 µM]
CN1/C(=C\C=Nc2ccccc2)C(C)(C)c2ccccc21	i	0%	i	16%	-2%	10%
N#Cc1cn(C2OC(CO)C(O)C2O)c2ncnc(N)c12 (configuration not stated)	0.0073µM*	-3%	u	19%	12%	-35%
Cc1cc(C(=O)OCC(=O)Nc2ccc(F)cc2)c(C)n1C1CC1	i	-1%	23µM*	2%	0%	-18%
CCCC(=O)NC1=C(N2CC2)C(=O)C(NC(=O)CCC)=C(N2CC2)C1=O	i	-3%	i	u	2.3µM*	-30%
NC(=O)c1ccc(N=Cc2c(O)n(Cc3ccco3)c(=O)[nH]c2=O)cc1	i	1%	i	1%	3%	u
C[C@]12CC[C@H]3C(CCC4(O)CC(O)CC[C@]34C=O)C1=CC[C@H]2c1ccc(=O)oc1 (some centres not stated)	23µM*	-1%	i	20%	u	10%
O=C(COc1ccc(Br)cc1)Nc1ccc(Cl)cc1C(=O)c1ccccc1	x	x	x	x	x	-1%
